PvdQ inh: P. aeruginosa PvdQ acylase inhibitors, primary screen, biochemical, fluorescence, plate reader and imaging, single point. PvdQ acylase [Pseudomonas aeruginosa LESB58]. purified PvdQ acylase. inhibition, % at 10 µM. 340,000 compounds, 0.063% hits. AID 488965, 2010; in the data active = inhibition above about 30%, passing the limit was not always enough; inconclusive = no clear call, values can overlap the other calls;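 also: 0% = vehicle neutral wells and 100% = reference inhibitor wells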
PglD DTNB: C. jejuni PglD acetyltransferase inhibitors, primary screen, biochemical, DTNB colorimetric, single point; UDP-N-acetylbacillosamine N-acetyltransferase PglD (Campylobacter jejuni); purified PglD enzyme, DTNB colorimetric CoA detection; inhibition, % at 12.5 µM; 360,000 compounds, 0.098% hits; AID 602405, 2012; in the data active = inhibition above about 16%, passing the limit was not always enough; inconclusive = no clear call, values can overlap the other calls
CDK5 p35 inh: inhibitors of human CDK5/p35 kinase, primary screen, biochemical, single concentration | Cyclin-dependent kinase 5 (Homo sapiens) + Cyclin-dependent kinase 5 activator 1 (Homo … | Recombinant CDK5/p35, ADP-Glo luminescence, 60 min | inhibition, % at 10 µM | 330,000 compounds, 0.01% hits | AID 488839, 2010;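 active = highest replicate inhibition of at least 50% and at least 75% of replicates reaching 50%; inconclusive = only one of the two criteria met; inactive = both criteria failed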;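 also: plate controls were DMSO neutral control for no effect and GW8510 at 10 µM for full effect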
SIRT5 inh: SIRT5 desuccinylase inhibitors, primary screen, biochemical, fluorescence imaging, single point, set 5; NAD-dependent protein deacylase sirtuin-5, mitochondrial (Homo sapiens), Q9NXA8; Purified SirT5, succinyl-peptide AMC, trypsin-coupled fluorescence; inhibition, % at 15 µM; 330,000 compounds, 1.1% hits; in the data active = inhibition above about 15%; inconclusive = no clear call, values can overlap the other calls
Target sequence (Q9NXA8 whole entry, looked up): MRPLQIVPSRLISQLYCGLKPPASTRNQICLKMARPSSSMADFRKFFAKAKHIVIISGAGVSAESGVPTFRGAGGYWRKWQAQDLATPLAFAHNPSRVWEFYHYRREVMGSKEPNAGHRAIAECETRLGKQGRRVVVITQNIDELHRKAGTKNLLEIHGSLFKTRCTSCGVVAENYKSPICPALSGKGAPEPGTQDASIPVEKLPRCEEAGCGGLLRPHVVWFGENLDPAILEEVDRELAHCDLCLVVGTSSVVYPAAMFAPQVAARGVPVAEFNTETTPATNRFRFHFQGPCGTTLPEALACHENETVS
FGF22 binding: binders of human FGF22 protein, primary screen, FGF22 synaptogenesis inhibitor project, biophysical, thermal shift, single point. activity (Tm shift, normalised), % at 9.99 µM. Fibroblast growth factor 22 (Homo sapiens), Q9HCT0. 340,000 compounds, 1.5% hits. recombinant FGF22 thermal shift, SYPRO orange fluorescence; percent of sucrose octasulfate shift, DMSO zero;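 active = mean Tm shift, scaled 0 neutral to 100 positive control, at about 1.3% or above, every replicate too, limit read from the data; inconclusive = no clear call, values can overlap the other calls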
Target sequence (Q9HCT0 whole entry, looked up): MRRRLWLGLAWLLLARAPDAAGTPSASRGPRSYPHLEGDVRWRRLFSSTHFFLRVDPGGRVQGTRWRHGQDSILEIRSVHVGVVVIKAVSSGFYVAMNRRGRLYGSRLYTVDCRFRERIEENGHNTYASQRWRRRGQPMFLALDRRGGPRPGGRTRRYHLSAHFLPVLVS
dFosB act-1: activators of delta FosB homodimer, primary screen, biochemical, fluorescence polarization, TAMRA-CDK5 oligo, single point | purified delta FosB; percent of positive-control signal above neutral wells | activation, % at 25 µM | 340,000 compounds, 0.99% hits;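 active = mean activation above about 17%, with every replicate also reaching it, limit read from the data, passing the limit was not always enough; inconclusive = only one of the two conditions met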
dFosB act-2: activators of mouse delta FosB DNA binding, confirmation, biochemical, fluorescence polarization, TAMRA-CDK5 oligo, cherry-picked samples | 2,400 tested, under 10 active | activation, % at 24.9 µM | purified delta FosB; normalised: neutral wells 0, positive control 100 | shares compounds with dFosB act-1;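 active = highest replicate activation at or above 34% and every replicate reaching that threshold; inconclusive = meets only one of the two criteria; inactive = meets neither criterion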;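 also: higher polarization means more probe DNA bound by delta FosB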
Active calls of the source: *; ? = inconclusive; . = not tested or not shown. Shown are actives, neighbours in structure and some others; about 2.8% of the full set was active somewhere.

SMILES	PvdQ inh	PglD DTNB	CDK5 p35 inh	SIRT5 inh	FGF22 binding	dFosB act-1	dFosB act-2
CCOc1ccccc1C(=O)NCC(=O)OCC(=O)c1ccc2c(c1)OCCO2	3	-2	1	.	.	18*	3
CCOc1cc(/C=N/N=C2/NC(=O)C(CC(=O)O)S2)ccc1OCc1ccc(Cl)cc1 (configuration not stated)	-2	.	1	6	0	1	.
CN(C)CC(=O)N[C@H]1CC[C@@H](CCn2cc(C3CC3)nn2)O[C@@H]1CO	.	0	.	2	0	.	.
O=C(Nc1cccnc1Cl)c1cc(-c2ccc(F)cc2)on1	-11	-5	1	8	0	84*	1
C[C@H]1CN([C@@H](C)CO)S(=O)(=O)c2ccc(C#CC3(O)CCCC3)cc2O[C@H]1CN(C)C(=O)c1ccncc1	.	0	.	-4	0	.	.
Cc1ccc(Nc2nnc(SCC(=O)NC3CCCc4ccccc43)s2)cc1 (configuration not stated)	6	.	2	.	.	9	.
CC(=O)Nc1ccc(NC(=O)Cc2sc(-c3cccnc3)nc2-c2ccc(C)cc2)cc1	-7	-1	0	-1	1	30*	1
O=C(Nc1ccc2c(c1)COC2=O)c1ccc(Cl)c(Cl)c1	-9	4	0	0	0	38*	6
CCc1ccc2oc(C(=O)NCC(c3ccc(OC)cc3)N3CCCCC3)c(C)c2c1 (configuration not stated)	-8	-3	-2	0	0	21*	0
COc1ccc(NC(=O)Cn2nnc(-c3ccccc3NC(=O)c3cccs3)n2)cc1	-14	-3	1	.	.	-2	.
CC(=O)c1sc(NC(=O)c2ccc(Cl)cc2)nc1C	-3	.	1	1	0	34*	2
O=C(C[C@@H]1C/C=C\C[C@@H](Cc2ccc(F)cc2)C(=O)OC[C@@H](Cc2ccccc2)NC1=O)N[C@H](CO)Cc1ccccc1	-11	-3	0	.	0	32*	5
O=C(Nc1ccc(Cl)c(Cl)c1)c1ccc(Cl)c(Cl)c1	-12	-1	2	-5	0	33*	2
COc1cc(OC)cc(C(=O)OC/C(O)=C(\C#N)c2nc3ccccc3[nH]2)c1	-7	-3	1	-4	0	40*	4
CCCC(=O)Nc1ccc2c(c1)OC[C@@H](C)N(C(=O)C1CCCC1)C[C@H](C)[C@H](OC)CN(C)C2=O	.	-2	.	-6	0	.	.
COc1cccc(-c2cc(=O)[nH][nH]2)c1	-12	.	-6	-1	0	-1	.
CC(OC(=O)c1ccc(NC(=O)CC#N)cc1)C(=O)NC(c1ccccc1)c1ccccc1 (configuration not stated)	-14	4	-2	16*	0	0	.
C[C@@H]1CN([C@@H](C)CO)C(=O)c2cc(C#CCN(C)C)cnc2O[C@@H]1CN(C)Cc1cccc(C(=O)O)c1	.	0	.	-6	0	.	.
COc1ccc(Nc2nc3ccccc3nc2NS(=O)(=O)c2cccs2)cc1	-7	-3	-1	.	.	-4	.
CC(=O)c1cccc(NC(=O)CC2S/C(=N/N=C/c3cccs3)NC2=O)c1 (configuration not stated)	-13	.	0	3	0	40*	-6
NC(=O)CN1CCN(CCN2C(=O)c3cccc4cccc(c34)C2=O)CC1	-3	1	-1	2	0	24*	-9
COc1cccc(-c2ccc3c(c2)O[C@H](CN(C)C)[C@H](C)CN([C@H](C)CO)S3(=O)=O)c1	.	1	.	-2	0	.	.
Cc1ccc(NC(=O)Nc2ccc3c(c2)C(=O)OC3)cc1Cl	-5	2	0	-8	0	29*	3
O=C(C[C@@H]1CC[C@@H]2[C@H](COC[C@@H](O)CN2Cc2nccs2)O1)N1CCC(Cc2ccccc2)CC1	.	6	.	.	0	.	.
O=C(Nc1nnc(-c2cccs2)s1)c1cccc(F)c1	-4	.	-2	-1	0	36*	-5
SMILES	PvdQ inh	PglD DTNB	CDK5 p35 inh	SIRT5 inh	FGF22 binding	dFosB act-1	dFosB act-2
COc1cc(NC(=O)COc2ccccc2[N+](=O)[O-])ccc1NC(=O)c1ccco1	-12	3	1	2	0	34*	3
COc1cccc(CN(C)C(=O)c2ccc(S(=O)(=O)Nc3ccccc3F)cc2)c1OC	0	-4	1	0	0	-1	.
O=C(Nc1cccnc1)c1cc(Br)c(Br)s1	-13	5	-1	-6	0	-7	.
Cc1c(Cc2ccccc2)sc(NC(=O)c2ccco2)c1C(N)=O	-2	4	1	.	.	21*	3
C[C@H](CO)N1C[C@H](C)[C@H](CN(C)Cc2ccc(Oc3ccccc3)cc2)Oc2ccc(NS(=O)(=O)c3ccc(Cl)cc3)cc2C1=O	.	0	.	11	-1	.	.
CCCN1[C@H](C(=O)OC)[C@@H](CO)[C@@H]2Cn3c(ccc(-c4cccc(OC)c4)c3=O)[C@@H]21	.	20	.	.	0	.	.
Cc1noc(C)c1S(=O)(=O)Nc1ccc2c(c1)C(=O)N([C@@H](C)CO)C[C@@H](C)[C@@H](CN(C)C(=O)NC(C)C)OCCCC[C@H](C)O2	.	-2	.	-2	0	.	.
Cc1c(Cl)cccc1NC(=O)CC1Sc2ccccc2NC1=O (configuration not stated)	-8	-1	-1	-6	0	46*	2
Cc1ccc(C)c(NC(=O)Cn2cc(C(=O)C3CC3)c3ccccc32)c1	-15	-3	2	-3	0	72*	0
Cc1cc(Nc2cccc(Cl)c2)nc(NCc2ccccc2)n1	0	.	0	1	0	41*	-1
Cn1c2ccccc2c2cnn(CC(=O)Nc3ccc(Cl)cc3)c(=O)c21	-6	.	-1	-6	0	26*	-1
CN1/C(=C\C(=O)COC(=O)c2ccco2)C(C)(C)c2ccccc21	-10	-10	1	0	42	1	.
O=C(CSc1nc2ccccc2c(=O)n1-c1ccc(Cl)cc1)c1ccco1	-17	-2	0	.	.	53*	3
